# ± gives the standard deviation.
# What was measured:
# Settings in all cases: modulator concentration 10 µM
# [1] = system: RAW-Dual (murine macrophage reporter line); assay: NF-kB reporter (SEAP) activity fold change vs agonist alone; higher = enhanced NF-kB activity
# Method in brief: (§1)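 RAW-Dual murine macrophage reporter cells were plated at 50 000 per well in 384-well plates, pin-transferred compound to 10 μM final, and pre-incubated for 1 hour at 37 °C before a PRR agonist was added and the cells incubated overnight. NF-κB activity was read from supernatant SEAP with QUANTI-Blue at 620 nm absorbance, and IRF activity from Lucia luciferase with QUANTI-Luc by luminescence. Each signal was expressed as fold change by dividing by the mean agonist-only control on the same plate. Two replicate plates were averaged, with errors obtained by propagation.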
# [2] = system: RAW-Dual (murine macrophage reporter line); assay: IRF reporter (Lucia luciferase) activity fold change vs agonist alone; higher = enhanced IRF activity
# Method in brief: as §1
# [3] = system: RAW-Dual (murine macrophage reporter line); assay: viability score (confluency relative to resting cells, overnight) (fraction); higher = more viable, active = viable (0.7 or more)
# Method in brief: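 Compound was added at a final 10 μM to RAW-Dual macrophages in 384-well plates and left overnight. Confluency was imaged with IncuCyte, and two masks were generated in IncuCyte software over all imaged wells. Each viability score is confluency relative to resting cells, and a compound met the cutoff only when both masks were above 70% of resting cells.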
# [4] = agonist: CpG ODN 1826 0.5 ug/mL
Structure (SMILES),"NF-kB reporter [1, 4]",NF-kB reporter ([1]; agonist: LPS 0.1 ug/mL),NF-kB reporter ([1]; agonist: MPLA […]),IRF reporter ([2]; agonist: 3'3'-cGAMP 10 ug/mL),IRF reporter ([2]; agonist: LPS 0.1 ug/mL),IRF reporter ([2]; agonist: MPLA […]),viability score [3]
C[C@H](NC(=O)C(=O)Nc1ccccc1C(C)(C)C)C(=O)N[C@@H](CC(=O)O)C(=O)COc1c(F)c(F)cc(F)c1F,1.32 ± 0.33,0.434 ± 0.023,1.69 ± 0.12,0.51 ± 0.037,0.839 ± 0.14,1.07 ± 0.14,0.606 (inactive)
Cc1cc(OC2CCN(S(=O)(=O)CCc3ccccc3)C2)cc(=O)n1C (stereo not drawn),1.13 ± 0.069,0.929 ± 0.088,1.15 ± 0.067,0.7 ± 0.054,0.785 ± 0.19,0.738 ± 0.29,0.975 (active)
CC(C)C(C(=O)Nc1ccc(F)cc1)N1C(=O)c2ccccc2C1=O (stereo not drawn),0.911 ± 0.079,1.06 ± 0.086,0.935 ± 0.077,0.957 ± 0.033,1.09 ± 0.15,0.943 ± 0.058,1.02 (active)
Nc1ccc(OCc2ccccc2)cc1,0.977 ± 0.16,1.01 ± 0.1,0.995 ± 0.12,0.635 ± 0.024,1.03 ± 0.1,1.16 ± 0.17,1.01 (active)
CCN(CC)CCOC(=O)c1ccc(N)cc1Cl.Cl,1.06 ± 0.094,0.971 ± 0.048,1.04 ± 0.038,0.957 ± 0.087,1.01 ± 0.089,0.897 ± 0.077,0.999 (active)
O=C(Nc1ccc(F)cc1)c1ccccc1Br,1.06 ± 0.092,1.06 ± 0.069,1 ± 0.065,0.73 ± 0.055,1.06 ± 0.065,1.04 ± 0.22,0.979 (active)
CN1CCN(C2=C(Cl)C(=O)N(c3cccc(Cl)c3)C2=O)CC1,1.09 ± 0.079,0.914 ± 0.099,1.01 ± 0.03,0.465 ± 0.022,0.972 ± 0.053,0.974 ± 0.096,0.993 (active)
CC#CC(=O)N1CCC[C@H]1c1nc(-c2ccc(C(=O)Nc3ccccn3)cc2)c2c(N)nccn12,0.946 ± 0.24,1.03 ± 0.077,0.876 ± 0.068,0.575 ± 0.019,1.02 ± 0.11,1.03 ± 0.15,0.736 (active)
COc1ccc(-c2oc3ccc(OC)cc3c2C(=O)Nc2ccccc2Cl)cc1,0.872 ± 0.051,1.05 ± 0.11,1.42 ± 0.041,0.756 ± 0.052,0.865 ± 0.062,1.84 ± 0.28,1 (active)
c1ccc(CCn2c(COc3ccccc3)nc3ccccc32)cc1,1.01 ± 0.16,0.987 ± 0.13,1.16 ± 0.16,1.21 ± 0.043,1.24 ± 0.16,1.34 ± 0.29,1.01 (active)
CCN(CC)Cc1cc(Nc2ccnc3cc(Cl)ccc23)ccc1O.Cl.Cl.O.O,0.606 ± 0.026,0.671 ± 0.054,0.944 ± 0.068,1.39 ± 0.23,1.22 ± 0.24,1.16 ± 0.46,0.931 (active)
CCCCNCCCCOc1ccc(C)cc1C(C)(C)C,0.441 ± 0.12,0.167 ± 0.036,1.38 ± 0.048,0.0798 ± 0.034,0.201 ± 0.056,2.6 ± 0.65,0.0697 (inactive)
COc1cc2c(cc1OC)C1C(=O)c3ccc4c(c3OC1CO2)C=CC(C)(C)O4 (stereo not drawn),0.92 ± 0.071,0.99 ± 0.096,1.55 ± 0.14,0.853 ± 0.04,1.62 ± 0.26,2.12 ± 0.42,0.986 (active)
CC(=O)N1CCc2ccc(NC(=O)C3(c4ccccc4)CCOCC3)cc2C1,0.91 ± 0.063,1 ± 0.082,1.4 ± 0.075,1.22 ± 0.06,1.28 ± 0.24,1.31 ± 0.54,0.979 (active)

# From the supplement of paper PMC10646978
